Shown are actives, neighbours in structure and some others; about 6% of the full set was active somewhere.
D1 potentiator: enhances dopamine response at the human D1 receptor; 360,000 compounds, 0.036% hits; AID 504651; P21728; HEK293 TREx D1 cells, calcium flux, dopamine EC20 potentiation; potentiation, % at 10 µM; in the data active means potentiation above about 30%; further: 0% is about no effect
Target sequence (P21728 whole entry, looked up): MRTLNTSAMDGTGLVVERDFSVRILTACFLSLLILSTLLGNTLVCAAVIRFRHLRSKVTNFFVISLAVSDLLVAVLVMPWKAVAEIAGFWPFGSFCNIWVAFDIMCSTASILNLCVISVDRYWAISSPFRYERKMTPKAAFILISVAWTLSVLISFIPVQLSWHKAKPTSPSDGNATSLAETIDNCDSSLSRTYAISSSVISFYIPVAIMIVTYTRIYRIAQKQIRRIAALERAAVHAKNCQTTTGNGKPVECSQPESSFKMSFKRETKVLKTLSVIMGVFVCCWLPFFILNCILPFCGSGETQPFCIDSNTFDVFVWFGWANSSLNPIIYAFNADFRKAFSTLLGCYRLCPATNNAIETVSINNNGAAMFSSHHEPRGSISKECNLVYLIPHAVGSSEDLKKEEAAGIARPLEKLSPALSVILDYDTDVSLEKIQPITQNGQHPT
D1 antag: blocks dopamine activation of the human D1 receptor; P21728; HEK293 TREx D1 cells, calcium flux, dopamine EC80; hits give low values; activity change, negative = inhibition, % at 10 µM; 360,000 compounds, 3.2% hits; in the data active means activity change below about -30%; further: on the % scale 0 is the no-effect control and ±100 the full control effect
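Allosteric or orthosteric antagonism assessed as attenuation of the calcium response to EC80 dopamine, added 180 s after compound, in induced HEK293 Trex D1 cells loaded with no-wash calcium dye.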
DRD3 antagonist: antagonists of human D3 dopamine receptor; D3R cells, DiscoveRx beta-arrestin luminescence, antagonist mode; hits give low values; max response, negative = inhibition, %; 360,000 compounds, 2.5% hits; in the data active means max response below about -50%; further: on the % scale 0 is the no-effect control and ±100 the full control effect
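Cells expressing the human receptor were seeded at 1500 cells/well, incubated overnight at 37 degrees C in 5% CO2, then exposed to library compounds with dopamine controls for 90 minutes at 37 degrees C before luminescent detection.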
D3 ag: D3 dopamine receptor (human) agonism; D3R DiscoveRx beta-arrestin cells, luminescence, 90 min; max activation, %; 410,000 compounds, 0.58% hits; AID 652048; P35462; in the data active means max activation above about 30%; further: 0% is about no effect
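Agonist mode: compounds and dopamine controls were applied to plated cells for 90 min at 37 degrees C after an overnight attachment at 1500 cells/well. Luminescent read-out followed 30 - 60 minutes at room temperature with DiscoveRx detection reagent.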
D1 ag: activates the human D1 dopamine receptor; P21728; HEK293 T-REx D1 cells, calcium flux, agonist mode; activation, % at 2 µM; 360,000 compounds, 1% hits; AID 504660; in the data active means activation above about 30%; further: 0% is about no effect
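Tetracycline-induced HEK293 TREx D1 cells, force-coupled to calcium signalling, were dye-loaded with a no-wash calcium kit. Compound was pin-added after a 10 s baseline. Fluorescence was read kinetically at 1 cycle/s for 180 s, with calcium rises flagged as agonism.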
* marks the source's active call; other numbers are inactive results; u = inconclusive; x = not tested or not shown.

SMILES	D1 potentiator	D1 antag	DRD3 antagonist	D3 ag	D1 ag
COC(=O)c1ccc(N)c(N=CC2=C(O)CC(C)(C)CC2=O)c1	-4	3	-51*	-8	10
Cc1ccc(-c2nn(-c3ccccc3)cc2/C=N/NS(=O)(=O)c2ccccc2)cc1	-4	-6	-54*	-10	0
Nc1ncnc(Sc2ncccn2)c1[N+](=O)[O-]	-2	x	-84*	-20	0
Fc1ccc(CSc2ncnc3scc(-c4ccccc4)c23)cc1	-7	-13	-11	3	35*
O=C(Nc1ccc(OCc2ccccc2)cc1)c1cccnc1	2	4	6	6	61*
COc1ccc(/C=C2\CCC/C(=C\C=N\N(C)C)C2=O)cc1	-2	-35*	0	-1	14
O=C(Cc1c(Sc2ccccc2)c2ccccc2n1Cc1ccccc1)NCCO	-2	2	-73*	-24	5
CC(C)C(=O)N1CCc2cc(-c3csc(N)n3)ccc21	-6	-43*	-3	5	2
CN(C)CCNc1oc(-c2ccc(COc3ccc(Cl)cc3)o2)nc1C#N	-1	-8	x	-12	24
CCOC(=O)C1CCCN(C(=O)COc2ccccc2O)C1 (centres undefined)	2	7	4	-7	3
CCC(c1nnnn1C(C)(C)C)N1CCN(c2cc(Cl)ccc2C)CC1 (centres undefined)	4	26	-56*	-13	3
O=C(c1ccco1)N1CCN(C(=O)c2cc3sccc3n2Cc2ccccc2)CC1	1	1	13	2	0
CCc1ccc(-c2cc(C)no2)cc1S(=O)(=O)NCCCN1CCN(c2ccccc2)CC1	-6	-67*	-77*	0	17
COc1ccc(CCn2c(C)nc3c(c(=O)c4ccccc4n3C)c2=O)cc1	2	7	25	8	3
O=C(NCCC(=O)N1CCN(Cc2c(F)cccc2Cl)CC1)c1ccc(Cl)cc1	-5	-7	-4	65*	1
CC(NC(=O)c1ccncc1)c1ccccc1 (centres undefined)	-6	-3	4	8	1
COc1ccccc1N1CCN(C(=O)c2cnn(C(C)(C)C)c2C2CCN(C(=O)OC(C)(C)C)CC2)CC1	-5	0	x	-4	1
C=CCc1cc(Cl)ccc1OC(=O)Nc1cccc(Cl)c1	-3	-55*	0	3	14
Cc1nc2cc(-c3ccccc3)nn2c(C)c1CCC(=O)NCc1ccco1	x	-32*	6	5	4
O[C@@H](CNC[C@H](O)[C@H]1CCc2cc(F)ccc2O1)[C@@H]1CCc2cc(F)ccc2O1	x	x	x	-20	x
Cc1cc(C)cc(NC(=O)c2cc(CN3CCCC3)on2)c1	-2	6	x	-15	0
O=C1OCC2=C1C(c1cccc(Cl)c1)CC(=O)N2c1ccc(C(F)(F)F)cc1 (centres undefined)	-5	1	x	-6	-1
COc1ccc(NC(=O)C(=O)NNC(=O)c2cccs2)c(OC)c1	-5	-9	-73*	-5	1
CCCOc1cccn2c(N(C)C(=O)c3ccccc3F)c(CC)nc12	x	x	-72*	-9	x
O=C1c2ccccc2-c2cccc(NS(=O)(=O)c3ccc(C(F)(F)F)cc3)c21	0	3	22	1	55*
SMILES	D1 potentiator	D1 antag	DRD3 antagonist	D3 ag	D1 ag
Cc1ccc(OCC(=O)Nc2ccc(S(=O)(=O)N3CCCC3)cc2)cc1	1	3	4	2	4
O=C(Nc1cc(S(=O)(=O)Nc2ccc(Cl)cc2)ccc1O)c1ccc(S(=O)(=O)N2CCCCCC2)cc1	2	0	-50*	-17	4
COc1cc(C(=O)NC2CC3CCCC(C2)N3Cc2ccccc2)cc(OC)c1OC (centres undefined)	-5	0	-95*	-19	4
CCc1ccc(/C=C2\SC(=S)N(CCC(=O)NCCCN3CCOCC3)C2=O)cc1	-14	-37*	10	1	17
NS(=O)(=O)c1ccc(N=Nc2c(O)ccc3ccccc23)cc1	-1	11	-2	4	0
COc1ccc(NC(=O)Nc2ccc(O)c3ccccc23)cc1	x	x	-27	33*	x
O=C1COc2cc(S(=O)(=O)CCC(=O)N3CCN(c4ccccc4)CC3)c(Cl)cc2N1	-3	2	x	-2	-1
CCc1ccc(NC(=O)CSc2nccn2C2CCCC2)cc1	-1	-5	x	-16	1
COc1ccccc1CN1CCC(CNC(=O)c2cnn(-c3ccc(Cl)cc3)c2C2CCN(C(=O)OC(C)(C)C)CC2)CC1	-6	-1	x	-13	31*
Cc1oc(-c2ccccc2)nc1CNS(=O)(=O)c1ccc(Cl)cc1	0	-1	x	9	-1
CC(=O)Nc1ccc(S(=O)(=O)Oc2cccc(N3C(=O)C4CC=CCC4C3=O)c2)cc1 (centres undefined)	0	-15	2	3	13
Cc1nc([N+](=O)[O-])c(Br)n1CC(=O)c1cccc([N+](=O)[O-])c1	-2	-14	-51*	6	6
CN(C)CCCN(C(=O)c1ccc(S(=O)(=O)N2CCCCC2)cc1)c1nc2cc3c(cc2s1)OCO3	1	-4	u	-10	33*
Cc1cc(=O)oc2cc(OCc3ccc(C(=O)N4CCN(c5ccc([N+](=O)[O-])cc5)CC4)cc3)ccc12	-4	-16	3	7	3
Cc1nnc2c(N3CCN(c4ccccc4F)CC3)nc3ccccc3n12	-2	-4	x	-9	8
O=C(COC(=O)Cn1[nH]c(=O)c2ccccc2c1=O)NNC(=O)c1ccc(Br)cc1	3	5	-118*	-34	0
COc1ccc(NC(=O)c2cnc3sccn3c2=O)cc1	-8	-21	-52*	5	1
CCCC(=O)NC(c1ccccc1)c1ccc2cccnc2c1O (centres undefined)	-2	-1	u	31*	1
COc1ccc(CCNC(=O)c2c(O)c3c([nH]c2=O)CCCC3)cc1	-2	1	-126*	2	2
Cc1nc(-c2ccc(Cl)cc2)sc1C1(C)CC(c2ccccc2Br)=NO1 (centres undefined)	x	x	28	57*	x
CCCCC#Cc1ccc2c(c1)COc1c3ccccc3nn1-2	1	14	77	31*	6
Cc1[nH]c2ccccc2c1/C=N/NC(=O)c1ccccc1	1	-1	15	4	1
COc1ccccc1N1CCN(C(=O)c2cc(C)oc2C)CC1	7	-5	1	-5	3
CC(c1ccccc1)C(CC(=O)O)C(=O)NC1CCCCC1 (centres undefined)	-4	-31*	24	4	1
CC(C)[C@H](Nc1ccc(S(=O)(=O)N2CCOCC2)cc1[N+](=O)[O-])C(=O)OCC(N)=O	-7	-74*	-14	-3	2
CCCN(CCC)CC(O)Cn1cc(/C=C/C(=O)c2ccc(OCC)cc2)c2ccccc21 (centres undefined)	0	-32*	x	-8	69*
